FXN GAA850 act: frataxin GAA850 promoter activation; 360,000 tested, 0.56% active; HEK293 lucGAA850 FXN promoter luciferase reporter, 24 h; percent of 10 µM SAHA response; activation, % at 6 µM;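 active = activation above the average of all compounds screened plus 3 SD, cutoff fixed separately per campaign, cut at about 7.5% in these data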;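 note: 0% = DMSO wells and 100% = 10 µM SAHA wells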
DAX1 inh-1: inhibitors of DAX1 repression of SF-1 activated StAR promoter | HEK293T StAR-luciferase reporter, SF-1/DAX-1 repression relief | inhibition, % at 6.8 µM | 370,000 tested, 1.1% active;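 active = inhibition above the mean over all tested compounds plus 3 SD, cut at about 3.6% in these data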;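 note: 0% = DAX-1 cells with DMSO and 100% = cells lacking DAX-1 with DMSO; higher inhibition means more luminescence from relief of DAX-1 repression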
DAX1 inh-2: inhibits human nuclear receptor DAX1 | HEK293 Gal4-DAX1 luciferase reporter, luminescence | inhibition, % at 6.75 µM | AID 504766 | 340,000 tested, 0.99% active;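 active = inhibition above the mean over all tested compounds plus 3 SD, cut at about 4.2% in these data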;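 note: 0% = DAX1-transfected cells with DMSO and 100% = empty-vector control cells with DMSO; inhibition shows as a rise in luminescence from relieved DAX1 repression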
Target sequence (P51843 207-470 limits assumed): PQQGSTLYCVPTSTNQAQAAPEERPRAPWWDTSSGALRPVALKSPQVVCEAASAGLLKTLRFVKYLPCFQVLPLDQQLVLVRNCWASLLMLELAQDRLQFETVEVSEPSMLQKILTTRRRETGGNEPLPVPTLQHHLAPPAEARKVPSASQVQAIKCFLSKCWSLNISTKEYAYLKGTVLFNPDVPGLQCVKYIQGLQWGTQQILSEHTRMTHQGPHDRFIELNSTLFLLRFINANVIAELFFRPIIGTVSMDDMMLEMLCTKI
ssDAF12 agonist: S. stercoralis DAF-12 activation, primary screen | 370,000 tested, 1% active | activation, % at 6.8 µM | HEK293 ssDAF-12/GRIP1 lit1-tk-luc reporter, luminescence; % of 3 µM dafachronic acid response | AID 652126;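 active = activation above the mean over all tested compounds plus 3 SD, cut at about 0.9% in these data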;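 note: 0% = DMSO-only wells and 100% = 3 µM delta7-dafachronic acid wells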
hcDAF-12 act: activates DAF-12 receptor from parasite H. contortus; HEK293 hcDAF-12 lit1-tk-luc reporter, luminescence; 0% DMSO, 100% Δ7-dafachronic acid; activation, % at 6.8 µM; 370,000 tested, 1.4% active; AID 652067;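 active = activation above the mean of all tested compounds plus 3 SD, cut at about 5.5% in these data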;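 note: 100% = response to 3 µM Δ7-dafachronic acid high control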
hgDAF-12 ag: hgDAF-12 agonism, primary luciferase screen | HEK293 GAL4-hgDAF12 UAS-luciferase reporter, agonist luminescence; normalized to butyrate control | activation, % at 6.8 µM | 370,000 tested, 1.8% active | AID 687014;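 active = activation above a cutoff set at the mean of all screened compounds plus 3 SD, cut at about 10% in these data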;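 note: 0% = DMSO wells and 100% = sodium butyrate wells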
LXR ag: counter-screen for hcDAF-12 agonists: agonists of human LXR-beta; shares compounds with hcDAF-12 act; HEK293 Gal4-LXR tk-luc reporter, luminescence, 24 h; normalized: DMSO 0%, positive control 100%; activation, % at 6.8 µM; 3,400 tested, under 10 active; AID 743027;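 active = mean percent activation of the reporter above a cutoff set as the average over tested compounds plus their standard deviation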
Target sequence (P55055 whole entry, looked up, the tested form may be a part): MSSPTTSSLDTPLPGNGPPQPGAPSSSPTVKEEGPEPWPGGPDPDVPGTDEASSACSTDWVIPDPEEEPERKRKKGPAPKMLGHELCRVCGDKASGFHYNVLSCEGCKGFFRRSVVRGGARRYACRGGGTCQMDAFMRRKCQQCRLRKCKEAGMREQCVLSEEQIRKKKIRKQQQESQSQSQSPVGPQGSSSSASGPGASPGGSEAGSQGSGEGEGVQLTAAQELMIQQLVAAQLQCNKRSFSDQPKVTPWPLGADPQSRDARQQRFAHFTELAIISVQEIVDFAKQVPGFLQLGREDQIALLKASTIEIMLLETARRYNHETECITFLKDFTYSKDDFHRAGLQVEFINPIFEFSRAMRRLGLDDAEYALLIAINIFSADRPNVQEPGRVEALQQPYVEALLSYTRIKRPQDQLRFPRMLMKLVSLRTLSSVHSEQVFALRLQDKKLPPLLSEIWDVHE
hcDAF12 ag: hcDAF-12 agonism, confirmation assay; shares compounds with hcDAF-12 act; HEK293 hcDAF-12 lit1-tk-luc reporter, luminescence; % of Δ7-dafachronic acid response; activation, % at 6.8 µM; 3,400 tested, 61% active;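 active = mean activation across triplicate tests above the threshold derived from the earlier primary screen, cut at about 5.5% in these data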;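 note: 0% = DMSO only wells and 100% = 3 µM Δ7-dafachronic acid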
An asterisk follows results filed as active; . = no result shown. Compounds with a hit are over-represented: about 4.5% of the library has one in this group of screens.

SMILES | FXN GAA850 act | DAX1 inh-1 | DAX1 inh-2 | ssDAF12 agonist | hcDAF-12 act | hgDAF-12 ag | LXR ag | hcDAF12 ag
Cc1ccc(Cc2c(-c3ccc(Br)cc3)nc3ccc(Cl)cn23)cc1 | . | 2.8 | . | -1.2 | 1.3 | 7.1 | . | .
CC(COc1cccc([N+](=O)[O-])c1)CN1CCC(C(O)(c2ccccc2)c2ccccc2)CC1 (stereo not given) | . | -0.7 | . | -1.7 | 2.0 | 1.5 | . | .
CCOC(=O)C1CCN(C(=O)COC(=O)c2ccc(=O)n(Cc3ccccc3)n2)CC1 | 1.3 | -0.3 | -0.5 | -0.9 | -0.8 | -0.6 | . | .
O=C(Nc1ccc(Cl)cc1Cl)c1ccc(Br)o1 | 4.9 | 1.0 | 2.0 | 0.1 | 8.2* | 8.3 | 0.7 | 6.4*
Cc1ccc(-c2cc3nc(C)cc(NCc4ccco4)n3n2)cc1 | 4.8 | 3.0 | 1.7 | 2.4* | 8.5* | 9.0 | 0.9 | 6.2*
Cc1ccccc1C(=O)O/N=C(\N)c1ccccc1 | -2.1 | 3.0 | 3.6 | 0.9* | 10.4* | 8.4 | 2.4 | 25.1*
CCCc1nc2c(C)cc(Br)cn2c1Cc1ccccc1 | . | 0.9 | . | 1.0* | 11.4* | 7.3 | 0.6 | 7.4*
O=C(NC1CCCCN(Cc2ccc(Cl)cc2)C1=O)c1cccc2nsnc12 (stereo not given) | . | -1.4 | . | -0.2 | -0.4 | 0.1 | . | .
COc1ccccc1C(=O)O/N=C(\N)c1ccccn1 | 1.0 | 2.1 | -2.2 | 2.7* | 10.8* | 8.1 | 1.3 | 5.9*
Cc1ccc2c(c1)CCCN2C(=O)c1cccs1 | 1.7 | 0.8 | -0.2 | 0.7 | 7.4* | 0.2 | -0.2 | 3.1
CCOc1ccc(C=Nc2cccc3ncccc23)cc1 | 1.9 | -0.7 | 1.7 | 0.2 | 9.2* | -0.4 | -0.1 | 3.8
NC(=S)N/N=C/c1ccc(-c2ccc(Cl)c(Cl)c2)o1 | -4.5 | -1.1 | 1.0 | 1.4* | 7.1* | 5.6 | 0.1 | 9.9*
COc1ccc(OC)c(S(=O)(=O)N2CCC(c3cn4ccccc4n3)CC2)c1 | . | -1.7 | . | -1.6 | -1.7 | -0.8 | . | .
COCCCNC(=O)C(=O)C1C(=O)Nc2ccccc21 (stereo not given) | 0.8 | -0.1 | 0.3 | -0.3 | 10.8* | 0.1 | -0.2 | 3.0
COc1ccc(NS(=O)(=O)c2ccc(NC(=O)c3ccccn3)cc2)cc1 | -1.4 | -3.8 | -1.4 | -1.2 | -1.4 | -1.9 | . | .
CCCCN(CC)CCNC(=O)c1cc2c(=O)n(C)c3ccccc3c2n1C | 2.8 | 2.2 | 3.1 | -0.6 | 4.8 | 3.1 | . | .
O=C(/C=C/c1ccc2c(c1)OCO2)Nc1nncs1 | 1.6 | 0.8 | . | -0.1 | 1.2 | 6.1 | . | .
Cn1cccc1C(=O)NCC1CCCCC1 | 3.1 | -0.6 | 0.4 | -1.0 | -0.4 | 10.0 | . | .
Oc1ccc(-c2nccc(-c3cccs3)n2)cc1 | 3.7 | 1.8 | 4.8* | 1.0* | 11.9* | 13.6* | 0.9 | 10.7*
Clc1ncccc1-c1nnn(-c2ccccc2)n1 | 4.3 | 2.4 | 0.6 | 0.3 | 6.8* | 13.1* | 1.5 | 7.0*
O=C(COc1ccccc1Cl)Nc1ccc2c(c1)OCCO2 | 4.4 | 1.9 | 3.0 | -0.2 | 1.0 | 10.2 | . | .
O=C(NC(=S)Nc1nc2c(ccc3ccccc32)s1)c1cccs1 | 0.8 | -0.7 | 1.2 | 0.0 | 9.0* | 6.1 | -0.2 | 5.9*
COc1ccc(Cl)cc1C(=O)Nc1ccc2c(c1)OCCO2 | 4.6 | 1.9 | 8.4* | 3.0* | 8.6* | 10.4 | 1.1 | 11.7*
Cn1nc(-c2ccc(Cl)cc2)c2cc(C(=O)NCCCN3CCOCC3)sc21 | 2.2 | . | 2.7 | . | . | . | . | .
CCCCn1c(N)c(N(CCOC)C(=O)c2ccc(S(=O)(=O)N3CCCCCC3)cc2)c(=O)[nH]c1=O | 1.0 | 0.9 | 1.5 | -0.9 | -0.6 | -2.4 | . | .
SMILES | FXN GAA850 act | DAX1 inh-1 | DAX1 inh-2 | ssDAF12 agonist | hcDAF-12 act | hgDAF-12 ag | LXR ag | hcDAF12 ag
CCN(CC)CCn1nc2c3c(cccc3c1=O)-c1ccccc1-2 | 5.0 | -2.9 | -2.3 | 22.6* | 11.4* | -6.5 | 0.4 | 9.5*
Nc1ccccc1N=Nc1ccccc1N | 1.7 | 1.1 | 1.0 | 0.6 | 6.7* | 9.7 | 1.1 | 9.2*
COc1cccc(/C=C2/SC(=S)N(CC(=O)NNC(=O)c3ccccc3OC)C2=O)c1 | -1.1 | 0.2 | 0.1 | 0.3 | 8.5* | 2.0 | -0.1 | 5.1
CN(C)CCNC(=O)c1cc2c(=O)n(C)c3ccccc3c2n1C | 2.6 | 0.4 | 4.0 | -0.5 | 5.4 | -0.8 | . | .
O=C(OCC(=O)c1c[nH]c2ccccc12)c1cc2ccccc2cc1O | 1.8 | -0.4 | -1.0 | -1.1 | 8.0* | 0.7 | -0.3 | 3.7
S=C(Nc1ccc(Br)cc1)N1CCCC1 | 2.4 | 0.5 | 1.0 | -1.6 | 7.4* | 0.9 | -0.1 | 2.4
CCN1CCN(C(=O)c2cc3c(-c4ccc(Cl)cc4)nn(C)c3s2)CC1 | 2.0 | 0.8 | 4.5* | 1.2* | 7.6* | 3.7 | -0.2 | 6.6*
Fc1ccc(-c2nc3ccc(Br)cn3c2Cc2ccsc2)cc1 | . | 2.1 | . | -0.7 | 4.3 | 9.3 | . | .
COc1ccc(CCNC(=O)C2CC(c3ccccc3[N+](=O)[O-])=NO2)cc1 (stereo not given) | 3.8 | 0.7 | 3.7 | 1.3* | 7.6* | 8.0 | 0.6 | 6.6*
Cc1ccc2c(CN3CCC(C)CC3)cc(=O)oc2c1C | 2.9 | 0.6 | 0.3 | -0.5 | 1.7 | 6.4 | . | .
COc1ccc(-n2c(SCC(=O)Nc3ccc(NC(C)=O)cc3)nc3c([nH]c4ccccc43)c2=O)cc1OC | 1.2 | -0.7 | 0.2 | 1.0* | 9.6* | -0.3 | -0.2 | 6.7*
Cc1ccc2[nH]c(=O)c(CN(Cc3ccccc3)Cc3nnnn3C3CCCC3)cc2c1 | 6.5 | 3.5 | 0.4 | 2.5* | 13.7* | 9.8 | -0.3 | 0.7
Clc1ccc(-n2c(SCc3cccc4ccccc34)nnc2-c2ccccn2)cc1 | . | -2.1 | . | -1.8 | -4.2 | 1.6 | . | .
O=C(NC1CCCCN(Cc2cccc(Cl)c2)C1=O)C1CCCCC1 (stereo not given) | . | -0.4 | . | -0.8 | -2.4 | -0.9 | . | .
CCc1nc2ccc(C(=O)Nc3ccc(OC)c(OC)c3)cn2c1N(C)Cc1ccc(OC)cc1 | -2.3 | -2.1 | . | -1.9 | -1.3 | -1.8 | . | .
Cc1c(C(=O)Nc2nc3ccccc3[nH]2)oc2c(Cl)cccc12 | 5.9 | 1.1 | 0.1 | 1.0* | 8.7* | 3.2 | 0.8 | 9.2*
O=C(Cc1c[nH]c2ccccc12)NC1(C(=O)NC2CCCC2)CCCCC1 | 0.3 | -0.2 | -0.8 | -0.4 | 2.7 | 1.1 | . | .
COc1cc([N+](=O)[O-])cc(/C=N/NC(=O)Cn2nc(C)cc2C)c1O | 0.5 | 0.4 | 0.6 | -1.6 | -1.7 | -1.2 | . | .

Source: PubChem (The Scripps Research Institute Molecular Screening Center)
